Experimental data as given in PubChem BioAssay (NCATS).
Several values for one entry are separate records, joined by “and”; a condition that tells them apart may be missing. Equal entries are not always repeated. Records with an inconclusive call do not appear. Activity calls are given as the source filed them. Calls come from the whole dose curve; as a rule, active = well fitted curve in the direction sought with a large enough effect; inconclusive = small, poorly fitted or top-dose-only effect, or another doubt; inactive = no such curve, though single readings can be large; an effect the other way counts as inactive or inconclusive. Numbered stars: 1 amine (or outer) side, 2 acyl side, 3 side chain; on linkers, the order of the positions; unused ones are H or OH. Square brackets hold non-standard residues; d marks the D form. Peptide text beside a SMILES is read from it. ξ: configuration not given here. X5 = O=C([C@@H](CC(O)CCl)O[*:1])[*:2]; aIle = CC[C@@H](C)[C@H](N)C(=O)O; ξLac(3-iPr) = CC(C)CC(O)C(=O)O; NMeV = CN[CH](C(=O)O)C(C)C; NMeA = CN[CH](C)C(=O)O; βAla = NCCC(=O)O

Experiments:
[1] = target: Cellular tumor antigen p53 (Homo sapiens) (UniProt P04637); test: Primary qHTS for small molecule compounds that upregulate eGFP-tagged delta133p53alpha (in N-terminal) cells. (AID 2060322); settings: NCI-H358 eGFP-delta133p53alpha fluorescence, 24 h; activation: stronger effect = higher value;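 note: cells pre-induced with doxycycline then dosed without doxycycline; 0% = DMSO vehicle and 100% = reference activator; nearly all actives have a fitted effect of over 75% in size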
Outline: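 NCI-H358 cells pre-induced 24 h with 10 ng/ml doxycycline for eGFP-delta133p53alpha, plated dox-free and exposed 24 h at 37C to titrated compounds. Fixed, Hoechst-stained; gated GFP peak intensity by laser scanning cytometry, normalized to DMSO (0%) and 57.5 uM 5-azacytidine (100%).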

[2] = target: Aldehyde dehydrogenase, mitochondrial (Homo sapiens) (UniProt P05091); test: qHTS for Inhibitors of the Aldehyde Dehydrogenase Family (ALDH2) Primary screen (AID 2061308); settings: ALDH2 enzyme inhibition qHTS, 1536-well; series mostly up to 56 µM;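 note: plate controls were vehicle for no effect and reference inhibitor for full effect; nearly all actives have a fitted effect of over 55% in size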
[3] = target: Retinaldehyde dehydrogenase 3 (Homo sapiens) (UniProt P47895); test: qHTS for Inhibitors of the Aldehyde Dehydrogenase Family (ALDH1A3) Primary screen (AID 2061315); settings: ALDH inhibition qHTS; series mostly up to 56 µM;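 note: plate controls were DMSO vehicle for no effect and reference inhibitor for full effect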

Cellular tumor antigen p53 (Homo sapiens), sequence (P04637 whole entry, looked up): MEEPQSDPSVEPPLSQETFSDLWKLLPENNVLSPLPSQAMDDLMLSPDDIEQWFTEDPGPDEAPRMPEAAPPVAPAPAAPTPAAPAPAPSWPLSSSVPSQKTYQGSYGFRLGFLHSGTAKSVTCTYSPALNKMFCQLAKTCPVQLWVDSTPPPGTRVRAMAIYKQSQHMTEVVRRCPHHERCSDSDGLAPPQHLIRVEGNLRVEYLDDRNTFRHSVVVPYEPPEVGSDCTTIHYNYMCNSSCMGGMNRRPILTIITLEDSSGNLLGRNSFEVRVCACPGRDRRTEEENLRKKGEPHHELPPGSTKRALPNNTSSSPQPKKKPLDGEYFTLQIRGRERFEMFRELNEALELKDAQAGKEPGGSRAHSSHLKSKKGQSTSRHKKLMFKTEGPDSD

Cc1cccc(NC(=O)c2ccc(C(F)(F)F)cc2C(=O)O)n1
inactive: activation [1] 1% | Potency [2] | Potency [3]

CC(=O)O[C@H]1CN2CCC1CC2
inactive: activation [1] 5% | Potency [2] | Potency [3]

CCC1NC(=O)C2C(Cl)C(Cl)CN2C(=O)C(C(C)O)NC(=O)CC(c2ccccc2)NC(=O)C(CO)NC1=O (stereo not given)
inactive: activation [1] 8.93% | Potency [2] | Potency [3]

CC(=O)O[C@H]1CC[C@H]2[C@@H]3CC[C@H]4CC(=O)C=C(C)[C@]4(C)[C@H]3CC[C@]12C
inactive: activation [1] -6.33% | Potency [2] | Potency [3]

C/C=C(\C)C(O)C(C)/C=C(C)/C=C/C/C(C)=C/Cc1nc(OC)c(OC)c(O[C@@H]2O[C@@H](C)[C@H](O)[C@@H](O)[C@H]2O)c1C (stereo not given in full)
inactive: activation [1] -19.1% | Potency [2] | Potency [3]

C=C1[C@@H](C)[C@H]2[C@H](Cc3ccccc3)NC(=O)[C@]23[C@H](OC(C)=O)/C=C/[C@](C)(O)C(=O)[C@@H](C)C/C=C/[C@H]3[C@@H]1O
inactive: activation [1] -8.04% | Potency [2] | Potency [3]

C[C@]12CC[C@H]3[C@@H]([C@H](O)CC4=CC(=O)CC[C@@]43C)[C@@H]1CC[C@@H]2O
inactive: activation [1] -2.33% | Potency [2] | Potency [3]

CN1CCc2cc3c(cc2C1C1OC(=O)c2c1ccc1c2OCO1)OCO3 (stereo not given)
inactive: activation [1] -26% | Potency [2] | Potency [3]

C=CCN1C[C@H](C)N([C@H](c2ccc(C(=O)N(CC)CC)cc2)c2cccc(OC)c2)C[C@H]1C
inactive: activation [1] -16.4% and -0.333% | activity change, negative = inhibition [2] -7.89% [at 11.2 µM] | activity change, negative = inhibition [3] 6.9% [at 11.2 µM]

Oc1ccc2c3c1O[C@H]1[C@H](N(CCCl)CCCl)CC[C@@]4(O)[C@@H](C2)N(CC2CC2)CC[C@]314
inactive: activation [1] -14.3% | activity change, negative = inhibition [2] -5.73% [at 11.2 µM] | activity change, negative = inhibition [3] -18.8% [at 11.2 µM]

C[C@@](O)(COc1ccc(C#N)cc1)C(=O)Nc1ccc(C#N)c(C(F)(F)F)c1
inactive: activation [1] -6.21% | Potency [2] | Potency [3]

COc1ccc2c3c4n(c2c1)[C@@H](C=C(C)C)OOC(C)(C)C[C@@H]4N1C(=O)[C@@H]2CCCN2C(=O)[C@]1(O)[C@H]3OCC=C(C)C
inactive: activation [1] 15.3% | Potency [2] | Potency [3]

CCC(C)C1NC(=O)C2CCCN2C(=O)C(CC(C)C)OC(=O)CCNC(=O)C(C)N(C)C(=O)C(C(C)C)N(C)C1=O (stereo not given) (cyclo([ξLac(3-iPr)]PI[NMeV][NMeA][βAla]); configuration not given here)
inactive: activation [1] -7.14% | Potency [2] | Potency [3]

COC(=O)N1CCN(C(=O)Cc2ccc(Cl)c(Cl)c2)[C@@H](CN2CCCC2)C1
inactive: activation [1] 1.91% | Potency [2] | Potency [3]

CC[C@@H](C)[C@@H]1NC(=O)[C@@H]2CCCN2C(=O)[C@@H](CC(O)CCl)OC(=O)CCNC(=O)[C@H](C)N(C)C(=O)[C@H](C(C)C)N(C)C1=O (stereo not given in full) (cyclo([NMeA][βAla][X5]P[aIle][NMeV]))
inactive: activation [1] -10.7% | Potency [2] | Potency [3]

C/C=C1/CN2CC[C@]34C(=Nc5ccc(OC)cc53)C2C[C@@H]1C4(CO)C(=O)OC (stereo not given in full)
inactive: activation [1] -9.16% | Potency [2] | Potency [3]

CC[C@H]1C[C@H]2[C@@H]3CCC4=CC(=O)CC[C@@H]4[C@H]3CC[C@]2(C)[C@H]1O
inactive: activation [1] 5.67% | Potency [2] | Potency [3]

CO/C1=C\C(C)=C\[C@@H](C)[C@@H](O)[C@@H](C)C/C(C)=C/C=C/[C@H](OC)[C@@H]([C@@H](C)[C@@H](O)[C@H](C)[C@@]2(O)C[C@@H](O)[C@H](C)[C@@H](C(C)C)O2)OC1=O
inactive: activation [1] 13% | Potency [2] | Potency [3]

C[C@]12CC[C@@H](O)C[C@H]1CC[C@@H]1[C@@H]2CC[C@]2(C)C(=O)CC[C@@H]12
inactive: activation [1] 3.67% | Potency [2] | Potency [3]

CC1CCCC(=O)CCC/C=C/c2cc(O)cc(O)c2C(=O)O1 (stereo not given)
inactive: activation [1] 7.14% | Potency [2] | Potency [3]

CC(CCc1ccc(O)cc1)O[C@@H]1O[C@H](CO[C@H]2OC[C@](O)(CO)[C@H]2O)[C@@H](O)[C@H](O)[C@H]1O (stereo not given in full)
inactive: activation [1] 2.29% | Potency [2] | Potency [3]

c1ccc([C@@H]2C[C@H]2NC2CCNCC2)cc1
inactive: activation [1] 13.8% | Potency [2] | Potency [3]

C[C@]12CC[C@H](O)C[C@@H]1CC[C@@H]1[C@@H]2CC[C@]2(C)C(=O)CC[C@@H]12
inactive: activation [1] 6.33% | Potency [2] | Potency [3]

O=C1C[C@@H]2OCC=C3CN4CC[C@]56c7ccccc7N1[C@H]5[C@H]2[C@H]3C[C@H]46
inactive: activation [1] -3.57% | Potency [2] | Potency [3]

C/C=C(\C)C(=O)O[C@H]1[C@H](OC(C)=O)[C@]2(CO)[C@H](O)[C@H](O)[C@]3(C)C(=CCC4[C@@]5(C)CC[C@H](O[C@@H]6O[C@H](C(=O)O)[C@@H](O)[C@H](O[C@@H]7OC[C@H](O)[C@H](O[C@@H]8OC[C@H](O)[C@H](O)[C@H]8O)[C@H]7O)[C@H]6O[C@@H]6O[C@H](CO)[C@@H](O)[C@H](O)[C@H]6O)C(C)(C)C5CC[C@]43C)[C@@H]2CC1(C)C (stereo not given in full)
inactive: activation [1] -3.05% | activity change, negative = inhibition [2] 1.02% [at 11.2 µM] | activity change, negative = inhibition [3] 2.55% [at 11.2 µM]
